Columns and labels:
Assay in all cases: DAPPL (digital affinity profiling via proximity ligation, sequencing); 10 mM Tris-HCl pH 7.5, 50 mM NaCl, 1 mM DTT, 4% glycerol, room temperature, 30 min; GST-TFs on glutathione beads, 16-mer random dsDNA library, 0.1% formaldehyde crosslink after washing; high values mean tight binding
FEV = target: T1, FEV (Homo sapiens, UniProt Q99581 1-238); conditions: protein: recombinant; tags: N-terminal GST; dsDNA, one strand shown
T1 sequence: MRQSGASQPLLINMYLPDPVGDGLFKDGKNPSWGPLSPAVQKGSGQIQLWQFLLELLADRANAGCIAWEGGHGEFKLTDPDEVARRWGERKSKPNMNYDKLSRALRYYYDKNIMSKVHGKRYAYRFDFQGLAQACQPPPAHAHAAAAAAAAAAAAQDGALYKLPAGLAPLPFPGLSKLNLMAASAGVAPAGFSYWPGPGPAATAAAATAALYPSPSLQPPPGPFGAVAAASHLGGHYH
In short: (§1)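 Human transcription factors carrying a GST fusion were produced in yeast, bound to glutathione beads, tagged with DNA barcodes and pooled together with a tag-only sample. Each pool was held with 200 nmole of a random double-stranded 16-mer DNA library in Tris/NaCl/DTT/glycerol buffer for 30 min at room temperature, then washed, crosslinked in 0.1% formaldehyde, proximity-ligated with BsaI/T4 ligase (1 h, 37 °C), PCR-amplified and sequenced on an Illumina NextSeq500. Binding signal is the read frequency of each hexamer for a given factor divided by its frequency in the tag-only sample.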

ETV5 = ETV5 (Homo sapiens, UniProt P41161 1-510); conditions: protein: recombinant; tags: N-terminal GST; dsDNA, one strand shown
In short: as §1

HSF1 = HSF1 (Homo sapiens, UniProt Q00613 1-529); conditions: protein: recombinant; tags: N-terminal GST; chain copies: 3; dsDNA, one strand shown
In short: as §1

SPIC = target: T2, SPIC (Homo sapiens, UniProt Q8N5J4 1-248); conditions: protein: recombinant; tags: N-terminal GST; dsDNA, one strand shown
T2 sequence: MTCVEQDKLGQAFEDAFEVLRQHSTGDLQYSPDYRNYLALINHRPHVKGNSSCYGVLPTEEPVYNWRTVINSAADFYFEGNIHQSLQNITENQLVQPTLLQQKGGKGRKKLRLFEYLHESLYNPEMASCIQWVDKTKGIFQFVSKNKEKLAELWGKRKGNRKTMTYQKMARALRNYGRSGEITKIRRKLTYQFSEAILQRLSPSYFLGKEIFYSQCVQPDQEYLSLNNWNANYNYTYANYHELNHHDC
In short: as §1

ELF4 = ELF4 (Homo sapiens, UniProt Q99607 1-663); conditions: protein: recombinant; tags: N-terminal GST; dsDNA, one strand shown
In short: as §1

ELK4 = target: T3, ELK4 (Homo sapiens, UniProt P28324-2 1-405); conditions: protein: recombinant; tags: N-terminal GST; dsDNA, one strand shown
T3 sequence: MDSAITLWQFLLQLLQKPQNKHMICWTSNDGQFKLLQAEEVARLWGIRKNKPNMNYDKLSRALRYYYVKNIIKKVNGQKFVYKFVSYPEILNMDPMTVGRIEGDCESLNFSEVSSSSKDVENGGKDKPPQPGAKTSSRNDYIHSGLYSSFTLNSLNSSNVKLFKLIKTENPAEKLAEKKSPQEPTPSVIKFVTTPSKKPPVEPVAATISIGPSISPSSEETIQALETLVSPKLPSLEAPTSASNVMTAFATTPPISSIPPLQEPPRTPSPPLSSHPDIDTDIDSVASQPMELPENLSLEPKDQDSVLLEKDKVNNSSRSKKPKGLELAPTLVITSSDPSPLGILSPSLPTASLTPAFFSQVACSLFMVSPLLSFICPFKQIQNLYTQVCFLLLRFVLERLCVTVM
In short: as §1

ETV2 = target: T4, ETV2 (Homo sapiens, UniProt O00321 1-342); conditions: protein: recombinant; tags: N-terminal GST; dsDNA, one strand shown
T4 sequence: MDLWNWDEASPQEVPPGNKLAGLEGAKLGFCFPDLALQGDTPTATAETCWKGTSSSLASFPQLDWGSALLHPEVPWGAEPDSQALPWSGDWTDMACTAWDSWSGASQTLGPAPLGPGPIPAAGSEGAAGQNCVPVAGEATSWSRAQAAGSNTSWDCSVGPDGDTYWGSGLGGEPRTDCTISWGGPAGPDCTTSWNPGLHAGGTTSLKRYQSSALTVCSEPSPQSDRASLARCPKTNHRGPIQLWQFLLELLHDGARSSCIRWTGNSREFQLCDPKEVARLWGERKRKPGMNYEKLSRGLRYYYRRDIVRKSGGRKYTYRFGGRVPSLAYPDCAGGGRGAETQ
In short: as §1

ELF3 = target: T5, ELF3 (Homo sapiens, UniProt P78545 1-371); conditions: protein: recombinant; tags: N-terminal GST; dsDNA, one strand shown
T5 sequence: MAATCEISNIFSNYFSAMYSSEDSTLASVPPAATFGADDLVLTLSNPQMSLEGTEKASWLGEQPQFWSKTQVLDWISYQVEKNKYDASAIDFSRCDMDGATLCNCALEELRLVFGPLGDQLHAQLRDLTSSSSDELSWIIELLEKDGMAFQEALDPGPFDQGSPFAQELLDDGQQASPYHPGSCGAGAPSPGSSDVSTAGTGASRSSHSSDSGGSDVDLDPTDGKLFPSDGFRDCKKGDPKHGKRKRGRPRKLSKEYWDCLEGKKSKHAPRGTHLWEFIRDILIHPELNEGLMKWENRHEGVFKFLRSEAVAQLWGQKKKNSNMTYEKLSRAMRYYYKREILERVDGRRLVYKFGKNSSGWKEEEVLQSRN
In short: as §1

CRX = CRX (Homo sapiens, UniProt O43186 1-299); conditions: protein: recombinant; tags: N-terminal GST; dsDNA, one strand shown
In short: as §1

ETV1 = ETV1 (Homo sapiens, UniProt P50549 1-477); conditions: protein: recombinant; tags: N-terminal GST; dsDNA, one strand shown
In short: as §1

ERF = target: T6, ERF (Homo sapiens, UniProt P50548 1-548); conditions: protein: recombinant; tags: N-terminal GST; dsDNA, one strand shown
T6 sequence: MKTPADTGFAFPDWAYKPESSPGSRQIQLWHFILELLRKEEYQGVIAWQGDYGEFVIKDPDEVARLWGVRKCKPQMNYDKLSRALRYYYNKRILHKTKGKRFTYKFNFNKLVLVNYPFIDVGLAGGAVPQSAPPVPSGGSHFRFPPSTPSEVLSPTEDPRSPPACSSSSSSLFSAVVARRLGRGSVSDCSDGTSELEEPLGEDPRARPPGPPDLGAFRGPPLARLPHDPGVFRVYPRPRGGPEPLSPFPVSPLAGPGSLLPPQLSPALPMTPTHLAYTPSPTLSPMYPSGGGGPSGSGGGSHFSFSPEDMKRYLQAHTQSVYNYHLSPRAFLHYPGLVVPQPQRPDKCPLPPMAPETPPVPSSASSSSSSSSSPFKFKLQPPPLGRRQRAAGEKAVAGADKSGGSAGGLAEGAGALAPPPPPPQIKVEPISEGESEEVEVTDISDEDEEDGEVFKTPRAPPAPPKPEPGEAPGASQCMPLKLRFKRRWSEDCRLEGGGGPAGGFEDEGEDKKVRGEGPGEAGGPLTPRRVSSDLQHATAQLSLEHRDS
In short: as §1

ETV3L = target: T7, ETV3L (Homo sapiens, UniProt Q6ZN32 1-361); conditions: protein: recombinant; tags: N-terminal GST; dsDNA, one strand shown
T7 sequence: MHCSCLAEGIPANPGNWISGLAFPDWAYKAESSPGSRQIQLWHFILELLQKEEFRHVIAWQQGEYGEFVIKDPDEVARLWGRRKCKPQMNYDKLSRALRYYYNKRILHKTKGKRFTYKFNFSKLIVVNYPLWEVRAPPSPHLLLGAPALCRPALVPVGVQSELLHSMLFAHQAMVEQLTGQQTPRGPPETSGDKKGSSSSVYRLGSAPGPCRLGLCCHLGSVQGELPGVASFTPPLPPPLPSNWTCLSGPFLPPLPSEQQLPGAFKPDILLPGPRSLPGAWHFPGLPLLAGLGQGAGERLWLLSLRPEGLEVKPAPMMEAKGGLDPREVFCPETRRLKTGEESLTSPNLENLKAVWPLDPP
In short: as §1

ETS2 = target: T8, ETS2 (Homo sapiens, UniProt P15036 1-469); conditions: protein: recombinant; tags: N-terminal GST; dsDNA, one strand shown
T8 sequence: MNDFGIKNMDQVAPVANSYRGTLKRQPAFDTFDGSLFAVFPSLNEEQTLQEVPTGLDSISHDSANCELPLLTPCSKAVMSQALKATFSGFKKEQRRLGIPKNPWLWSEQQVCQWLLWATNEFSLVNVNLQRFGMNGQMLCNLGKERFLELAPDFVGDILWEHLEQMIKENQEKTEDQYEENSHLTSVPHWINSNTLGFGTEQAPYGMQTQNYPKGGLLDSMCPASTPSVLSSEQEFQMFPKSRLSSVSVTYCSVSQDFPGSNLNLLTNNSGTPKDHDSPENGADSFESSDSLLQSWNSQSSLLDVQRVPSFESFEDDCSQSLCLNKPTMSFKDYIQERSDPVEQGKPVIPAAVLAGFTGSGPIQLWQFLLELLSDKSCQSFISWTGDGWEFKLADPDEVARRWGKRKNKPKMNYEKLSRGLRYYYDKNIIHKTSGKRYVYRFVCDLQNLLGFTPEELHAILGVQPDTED
In short: as §1

SPDEF = target: T9, SPDEF (Homo sapiens, UniProt O95238 1-335); conditions: protein: recombinant; tags: N-terminal GST; dsDNA, one strand shown
T9 sequence: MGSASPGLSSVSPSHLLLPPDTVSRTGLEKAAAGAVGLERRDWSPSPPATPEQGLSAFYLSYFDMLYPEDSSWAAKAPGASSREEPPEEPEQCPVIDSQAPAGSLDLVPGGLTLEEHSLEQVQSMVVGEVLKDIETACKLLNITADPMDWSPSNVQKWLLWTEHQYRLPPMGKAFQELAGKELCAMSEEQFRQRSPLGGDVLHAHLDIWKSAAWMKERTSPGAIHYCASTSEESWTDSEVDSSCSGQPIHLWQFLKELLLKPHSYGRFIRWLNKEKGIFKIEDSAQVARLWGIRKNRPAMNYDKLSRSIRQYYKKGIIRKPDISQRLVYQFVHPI
In short: as §1

ETV7 = target: T10, ETV7 (Homo sapiens, UniProt Q9Y603 1-341); conditions: protein: recombinant; tags: N-terminal GST; dsDNA, one strand shown
T10 sequence: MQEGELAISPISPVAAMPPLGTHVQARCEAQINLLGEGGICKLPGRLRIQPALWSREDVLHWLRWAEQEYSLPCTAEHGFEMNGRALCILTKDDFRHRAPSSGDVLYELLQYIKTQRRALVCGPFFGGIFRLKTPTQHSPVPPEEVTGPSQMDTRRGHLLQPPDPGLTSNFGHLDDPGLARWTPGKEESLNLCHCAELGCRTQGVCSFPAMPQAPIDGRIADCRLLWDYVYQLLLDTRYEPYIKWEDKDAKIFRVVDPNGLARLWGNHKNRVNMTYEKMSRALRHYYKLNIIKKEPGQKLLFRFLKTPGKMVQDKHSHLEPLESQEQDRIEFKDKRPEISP
In short: as §1

ELF5 = target: T11, ELF5 (Homo sapiens, UniProt Q9UKW6-2 1-255); conditions: protein: recombinant; tags: N-terminal GST; dsDNA, one strand shown
T11 sequence: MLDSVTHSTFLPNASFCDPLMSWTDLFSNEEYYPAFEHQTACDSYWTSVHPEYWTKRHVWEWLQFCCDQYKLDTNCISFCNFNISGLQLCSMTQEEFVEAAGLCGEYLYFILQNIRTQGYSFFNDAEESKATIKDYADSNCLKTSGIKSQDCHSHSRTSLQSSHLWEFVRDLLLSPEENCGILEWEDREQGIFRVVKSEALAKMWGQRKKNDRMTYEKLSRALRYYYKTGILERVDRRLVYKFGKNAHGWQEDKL
In short: as §1

ETV3 = target: T12, ETV3 (Homo sapiens, UniProt P41162-2 1-143); conditions: protein: recombinant; tags: N-terminal GST; dsDNA, one strand shown
T12 sequence: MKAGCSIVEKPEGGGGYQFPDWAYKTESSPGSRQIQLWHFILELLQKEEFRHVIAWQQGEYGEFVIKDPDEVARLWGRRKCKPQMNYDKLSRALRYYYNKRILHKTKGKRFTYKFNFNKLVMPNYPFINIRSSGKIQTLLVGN
In short: as §1

ETV6 = ETV6 (Homo sapiens, UniProt P41212 1-452); conditions: protein: recombinant; tags: N-terminal GST; dsDNA, one strand shown
In short: as §1

ELF4, sequence (Q99607 whole entry): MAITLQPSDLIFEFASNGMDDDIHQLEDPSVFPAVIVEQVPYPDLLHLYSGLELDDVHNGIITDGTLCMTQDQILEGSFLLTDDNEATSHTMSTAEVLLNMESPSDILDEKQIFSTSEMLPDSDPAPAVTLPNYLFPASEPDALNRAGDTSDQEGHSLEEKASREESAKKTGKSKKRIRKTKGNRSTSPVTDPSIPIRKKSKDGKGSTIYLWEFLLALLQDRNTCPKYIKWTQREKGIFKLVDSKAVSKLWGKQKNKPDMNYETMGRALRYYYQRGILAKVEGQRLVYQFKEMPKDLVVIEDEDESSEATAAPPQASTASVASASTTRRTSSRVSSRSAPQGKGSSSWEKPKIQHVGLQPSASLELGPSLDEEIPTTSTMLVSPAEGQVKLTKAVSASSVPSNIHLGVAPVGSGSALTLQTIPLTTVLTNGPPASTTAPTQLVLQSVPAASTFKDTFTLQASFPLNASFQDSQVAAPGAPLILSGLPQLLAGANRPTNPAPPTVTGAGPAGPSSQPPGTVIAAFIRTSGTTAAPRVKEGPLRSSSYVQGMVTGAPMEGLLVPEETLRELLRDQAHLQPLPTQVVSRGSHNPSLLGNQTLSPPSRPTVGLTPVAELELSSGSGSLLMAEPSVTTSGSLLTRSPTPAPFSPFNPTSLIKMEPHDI
CRX, sequence (O43186 whole entry): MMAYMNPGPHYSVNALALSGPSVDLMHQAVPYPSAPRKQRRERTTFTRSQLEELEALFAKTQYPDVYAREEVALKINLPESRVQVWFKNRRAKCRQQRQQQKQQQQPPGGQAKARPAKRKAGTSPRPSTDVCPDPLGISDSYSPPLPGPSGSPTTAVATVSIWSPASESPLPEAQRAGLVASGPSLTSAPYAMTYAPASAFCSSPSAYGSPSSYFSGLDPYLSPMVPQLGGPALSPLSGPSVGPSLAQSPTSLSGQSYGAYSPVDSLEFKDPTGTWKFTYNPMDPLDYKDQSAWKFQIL
ETV5, sequence (P41161 whole entry): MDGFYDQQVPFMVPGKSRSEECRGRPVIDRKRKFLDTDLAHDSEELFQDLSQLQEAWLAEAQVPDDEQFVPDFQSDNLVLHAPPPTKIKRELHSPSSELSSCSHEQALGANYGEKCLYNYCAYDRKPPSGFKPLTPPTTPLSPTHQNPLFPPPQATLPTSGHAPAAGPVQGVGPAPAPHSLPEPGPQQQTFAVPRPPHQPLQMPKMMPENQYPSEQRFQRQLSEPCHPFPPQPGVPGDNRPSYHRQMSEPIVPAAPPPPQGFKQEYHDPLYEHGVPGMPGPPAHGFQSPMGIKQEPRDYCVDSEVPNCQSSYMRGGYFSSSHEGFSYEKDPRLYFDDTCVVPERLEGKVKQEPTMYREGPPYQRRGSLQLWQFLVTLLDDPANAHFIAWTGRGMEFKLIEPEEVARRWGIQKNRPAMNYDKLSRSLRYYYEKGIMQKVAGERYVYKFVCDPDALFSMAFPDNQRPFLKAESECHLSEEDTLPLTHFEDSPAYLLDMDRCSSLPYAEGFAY
ETV1, sequence (P50549 whole entry): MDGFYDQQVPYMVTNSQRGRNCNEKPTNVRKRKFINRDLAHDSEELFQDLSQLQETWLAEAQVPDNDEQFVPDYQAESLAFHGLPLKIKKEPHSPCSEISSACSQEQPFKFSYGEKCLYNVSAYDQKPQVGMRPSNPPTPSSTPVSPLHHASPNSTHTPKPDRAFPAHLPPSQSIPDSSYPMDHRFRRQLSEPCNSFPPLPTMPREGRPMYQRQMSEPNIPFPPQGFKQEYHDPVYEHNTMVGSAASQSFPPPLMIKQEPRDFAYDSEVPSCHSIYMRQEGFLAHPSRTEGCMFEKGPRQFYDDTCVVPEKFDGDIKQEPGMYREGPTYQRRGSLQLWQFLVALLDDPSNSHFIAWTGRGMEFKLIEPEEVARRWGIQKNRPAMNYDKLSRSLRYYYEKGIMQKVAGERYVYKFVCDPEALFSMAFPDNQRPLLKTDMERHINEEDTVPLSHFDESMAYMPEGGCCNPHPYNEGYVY
HSF1, sequence (Q00613 whole entry): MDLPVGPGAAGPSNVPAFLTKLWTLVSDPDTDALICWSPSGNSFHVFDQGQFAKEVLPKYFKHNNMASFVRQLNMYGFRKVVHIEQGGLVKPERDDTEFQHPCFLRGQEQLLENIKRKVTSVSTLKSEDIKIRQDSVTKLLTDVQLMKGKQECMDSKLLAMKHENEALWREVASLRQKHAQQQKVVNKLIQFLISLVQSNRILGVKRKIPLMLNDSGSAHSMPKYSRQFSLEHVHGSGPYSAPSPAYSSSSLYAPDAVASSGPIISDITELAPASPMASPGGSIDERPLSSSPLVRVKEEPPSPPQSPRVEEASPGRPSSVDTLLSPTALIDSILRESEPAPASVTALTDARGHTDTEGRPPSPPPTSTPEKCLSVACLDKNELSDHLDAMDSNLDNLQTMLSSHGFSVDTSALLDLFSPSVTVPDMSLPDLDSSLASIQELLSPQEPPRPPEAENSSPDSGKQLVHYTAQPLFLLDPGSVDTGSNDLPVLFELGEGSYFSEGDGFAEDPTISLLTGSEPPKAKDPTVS
ETV6, sequence (P41212 whole entry): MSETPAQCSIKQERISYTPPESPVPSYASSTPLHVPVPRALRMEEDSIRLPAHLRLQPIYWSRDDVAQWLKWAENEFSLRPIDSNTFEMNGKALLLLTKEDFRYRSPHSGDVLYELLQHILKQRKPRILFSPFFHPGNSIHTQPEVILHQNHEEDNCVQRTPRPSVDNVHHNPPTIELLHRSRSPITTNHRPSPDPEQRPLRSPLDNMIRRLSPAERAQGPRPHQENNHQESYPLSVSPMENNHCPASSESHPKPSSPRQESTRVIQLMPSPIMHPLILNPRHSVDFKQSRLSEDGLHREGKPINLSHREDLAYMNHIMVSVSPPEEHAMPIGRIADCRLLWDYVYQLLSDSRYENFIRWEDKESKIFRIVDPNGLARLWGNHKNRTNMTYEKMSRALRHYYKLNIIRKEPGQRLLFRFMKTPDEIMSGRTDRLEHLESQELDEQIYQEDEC

## ATCTAT
FEV
  binding signal: 1.08 fold enrichment (6-mer frequency, TF over GST control)
ETV5
  binding signal: 1.15 fold enrichment (6-mer frequency, TF over GST control)
HSF1
  binding signal: 1.32 fold enrichment (6-mer frequency, TF over GST control)
SPIC
  binding signal: 1.27 fold enrichment (6-mer frequency, TF over GST control)
ELF4
  binding signal: 1.21 fold enrichment (6-mer frequency, TF over GST control)
ELK4
  binding signal: 1.18 fold enrichment (6-mer frequency, TF over GST control)
ETV2
  binding signal: 1.13 fold enrichment (6-mer frequency, TF over GST control)
ELF3
  binding signal: 1.23 fold enrichment (6-mer frequency, TF over GST control)
CRX
  binding signal: 1.42 fold enrichment (6-mer frequency, TF over GST control)
ETV1
  binding signal: 1.16 fold enrichment (6-mer frequency, TF over GST control)
ERF
  binding signal: 1.12 fold enrichment (6-mer frequency, TF over GST control)
ETV3L
  binding signal: 1.07 fold enrichment (6-mer frequency, TF over GST control)
ETS2
  binding signal: 1.15 fold enrichment (6-mer frequency, TF over GST control)
SPDEF
  binding signal: 1.17 fold enrichment (6-mer frequency, TF over GST control)
ETV7
  binding signal: 1.18 fold enrichment (6-mer frequency, TF over GST control)
ELF5
  binding signal: 1.05 fold enrichment (6-mer frequency, TF over GST control)
ETV3
  binding signal: 1.12 fold enrichment (6-mer frequency, TF over GST control)
ETV6
  binding signal: 1.14 fold enrichment (6-mer frequency, TF over GST control)
